Laboratory results as given in PubChem BioAssay (Tox21).
Values joined by “and” are separate entries in the source; they are usually repeats but may differ in a detail not shown here. Equal values may be shown once. Inconclusive results are not listed. Where a structure was tested more than once in an assay, its records may differ in their call. Active and inactive are the calls of the source. Unless noted, calls follow the shape of the dose curve; as a rule, active = well fitted curve in the direction sought with a large enough effect in the repeat runs; inconclusive = weak or mixed curves; inactive = no such curve, though single readings can be large; an effect the other way counts as inactive or inconclusive.

How the values were obtained:
[1] = qHTS assay to identify aromatase inhibitors - cell viability counter screen (AID 743084);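 also: cells stimulated with testosterone during compound exposure; nearly all actives have a fitted effect of over 55% in size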; also: potency is read from the fitted curve at half-maximal effect
[2] = molecular target: Aryl hydrocarbon receptor (Homo sapiens) (UniProt P35869); assay: qHTS assay to identify small molecule that activate the aryl hydrocarbon receptor (AhR) signaling pathway (AID 743085); also: nearly all actives have a fitted effect of over 15% in size; also: potency is read from the fitted curve at half-maximal effect;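 as to activation: HG2L7.5c1 human HepG2 liver cells with stably integrated DRE-driven firefly reporter; series mostly up to about 70 µM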
Method in brief: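 HepG2 cells stably carrying a 20-DRE firefly luciferase reporter (HG2L7.5c1) treated with compound for 24 hr at 37C. Luciferase read by ONE-Glo luminescence, with CellTiter-Fluor viability read first.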

[3] = qHTS assay to identify small molecule that activate the aryl hydrocarbon receptor (AhR) signaling pathway - cell viability counter screen (AID 743086);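 also: HepG2 liver cells carrying the AhR DRE luciferase reporter; series mostly up to about 70 µM; nearly all actives have a fitted effect of over 45% in size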
Method in brief: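 Cytotoxicity counter screen: CellTiter-Fluor signal (30 min, 37 C) in 4000 HepG2 cells/well carrying the DRE-luciferase reporter, following 24 h compound exposure at 37 C.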

[4] = molecular target: Peroxisome proliferator-activated receptor gamma (Homo sapiens) (UniProt P37231); assay: qHTS assay to identify small molecule agonists of the peroxisome proliferator-activated receptor gamma (PPARg) signaling pathway (AID 743094; active = well fitted activation curve with a large enough effect in the signal ratio in the repeat runs, not every such curve was filed as active; the % refers to the signal ratio; also: potency is read from the fitted curve at half-maximal effect)
Method in brief: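 GeneBLAzer PPARg UAS-bla HEK293H cells were plated, rested 5 h, then exposed to compounds for 17 h at 37C. Beta-lactamase activity was read by LiveBLAzer B/G FRET substrate fluorescence after 1 h at room temperature.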

[5] = qHTS assay for small molecule agonists of the antioxidant response element (ARE) signaling pathway (AID 743202; active = well fitted activation curve with a large enough effect in the signal ratio in the repeat runs, not every such curve was filed as active; the % refers to the signal ratio; also: potency is read from the fitted curve at half-maximal effect)
Method in brief: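 Quantitative high-throughput format in HepG2 cells bearing an integrated ARE-beta-lactamase reporter. Compound exposure lasted 16 h at 37 C, and fluorescence was read 2 h after adding LiveBLAzer B/G substrate at room temperature.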

[6] = qHTS assay for small molecule agonists of the antioxidant response element (ARE) signaling pathway - cell viability counter screen (AID 743203; calls by dose curve; also: nearly all actives have a fitted effect of over 55% in size; also: potency is read from the fitted curve at half-maximal effect)
Method in brief: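 ARE-bla HepG2 cells were plated, rested 5 h at 37C/5% CO2, then exposed to compounds in DMSO for 16 h. Viability was read as CellTiter-Glo luminescence after 30 min at room temperature, in the same wells as the ARE screen.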

[7] = qHTS assay for small molecule activators of the heat shock response signaling pathway - cell viability counter screen (AID 743209); also: nearly all actives have a fitted effect of over 50% in size
Method in brief: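 HSE-bla HeLa cells plated overnight, then exposed to Tox21 compounds (23 nL in DMSO) for 5 h at 37 C. After the bla reporter read, CellTiter-Glo was added in the same wells and luminescence read after 30 min at room temperature.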

[8] = qHTS assay for small molecule activators of the heat shock response signaling pathway (AID 743210; active = well fitted activation curve with a large enough effect in the signal ratio in the repeat runs, with a control signal flat, not every such curve was filed as active; the % refers to the signal ratio; also: potency is read from the fitted curve at half-maximal effect;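 as to activation: HeLa cells with beta-lactamase reporter driven by heat shock elements; series mostly up to about 63 µM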)
Method in brief: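 HeLa HSE-bla cells, overnight plating; cpd in DMSO 5 h, 37 C; LiveBLAzer B/G FRET substrate 2.5 h RT; fluorescence intensity read.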

[9] = qHTS assay to identify small molecule antagonists of the peroxisome proliferator-activated receptor gamma (PPARg) signaling pathway - cell viability counter screen (AID 743194); details: Potency: co-treated with 50 nM rosiglitazone unless noted; also: nearly all actives have a fitted effect of over 55% in size
Method in brief: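 Viability was measured as CellTiter-Glo luminescence in GeneBLAzer PPARg UAS-bla HEK293H cells. These cells had been exposed 17 h at 37 C to compounds together with rosiglitazone at 50 nM final, with the beta-lactamase readout taken in the same wells.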

[10] = molecular target: Peroxisome proliferator-activated receptor gamma (Homo sapiens) (UniProt P37231); assay: qHTS assay to identify small molecule antagonists of the peroxisome proliferator-activated receptor gamma (PPARg) signaling pathway (AID 743191; calls by dose curve; also: series mostly up to about 63 µM; nearly all actives have a fitted effect of over 30% in size)
Method in brief: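 Beta-lactamase reporter under UAS control in HEK293H PPARg-bla cells; compound treatment 17 h at 37C. Read-out: fluorescence intensity after 1 h room-temperature incubation with LiveBLAzer B/G FRET substrate.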

Measured: Potency

Chain of Peroxisome proliferator-activated receptor gamma (Homo sapiens) (P37231 whole entry, looked up): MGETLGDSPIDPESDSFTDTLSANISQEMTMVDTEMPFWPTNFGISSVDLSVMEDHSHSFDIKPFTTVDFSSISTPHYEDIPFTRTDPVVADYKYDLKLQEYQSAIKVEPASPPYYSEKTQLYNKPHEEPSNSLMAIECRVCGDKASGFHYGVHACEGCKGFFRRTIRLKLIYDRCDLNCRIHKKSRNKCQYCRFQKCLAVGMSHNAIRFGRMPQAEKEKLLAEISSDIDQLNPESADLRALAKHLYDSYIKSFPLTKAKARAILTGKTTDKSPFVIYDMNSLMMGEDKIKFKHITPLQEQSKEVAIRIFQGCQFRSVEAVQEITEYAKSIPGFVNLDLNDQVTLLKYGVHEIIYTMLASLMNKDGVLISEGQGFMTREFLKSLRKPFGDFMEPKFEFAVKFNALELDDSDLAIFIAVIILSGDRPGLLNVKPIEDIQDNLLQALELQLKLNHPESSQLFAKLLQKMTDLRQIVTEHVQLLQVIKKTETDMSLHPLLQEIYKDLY
Chain of Aryl hydrocarbon receptor (Homo sapiens) (P35869 whole entry, looked up): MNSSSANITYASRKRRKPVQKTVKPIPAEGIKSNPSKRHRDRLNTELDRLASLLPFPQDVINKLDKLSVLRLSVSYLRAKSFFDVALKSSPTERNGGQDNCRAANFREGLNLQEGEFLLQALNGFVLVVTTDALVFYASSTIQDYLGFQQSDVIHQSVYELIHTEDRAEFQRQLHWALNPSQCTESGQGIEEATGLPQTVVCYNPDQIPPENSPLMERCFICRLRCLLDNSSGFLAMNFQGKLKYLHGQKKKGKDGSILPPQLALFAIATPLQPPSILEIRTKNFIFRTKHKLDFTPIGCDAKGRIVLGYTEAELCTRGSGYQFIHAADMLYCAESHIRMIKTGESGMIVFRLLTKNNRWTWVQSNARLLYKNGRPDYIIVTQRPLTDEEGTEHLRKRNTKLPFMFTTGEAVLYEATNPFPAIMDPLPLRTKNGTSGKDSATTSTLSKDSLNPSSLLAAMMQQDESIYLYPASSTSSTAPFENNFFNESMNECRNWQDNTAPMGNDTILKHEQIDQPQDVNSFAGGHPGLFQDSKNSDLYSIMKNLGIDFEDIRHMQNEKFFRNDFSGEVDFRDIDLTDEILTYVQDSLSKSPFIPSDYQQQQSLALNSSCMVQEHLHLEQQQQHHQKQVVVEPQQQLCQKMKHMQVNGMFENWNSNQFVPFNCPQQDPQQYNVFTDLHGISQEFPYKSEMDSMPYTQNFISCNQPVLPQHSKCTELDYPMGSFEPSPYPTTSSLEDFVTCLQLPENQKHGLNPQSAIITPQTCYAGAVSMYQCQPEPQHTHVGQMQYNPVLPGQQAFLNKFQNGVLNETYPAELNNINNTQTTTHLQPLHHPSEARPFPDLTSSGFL

CC(CN1c2ccccc2Sc2ccccc21)N(C)C (stereo unspecified)
68.6 µM (active) and inactive: [6]
not listed: [9] | [10]
inactive: all other assays above

CN=C(NC#N)NCCSCc1nc[nH]c1C
not listed: [10]
inactive: all other assays above

CC(COCC(C)OC(=O)c1ccccc1)OC(=O)c1ccccc1 (stereo unspecified)
not listed: [7] | [10]
inactive: all other assays above

Cc1ccc(C(C)C)cc1
not listed: [7] | [10]
inactive: all other assays above

CC(=O)OC(C)(C)C1CC=C(C)CC1 (stereo unspecified)
not listed: [10]
inactive: all other assays above

C=C(CC(=O)O)C(=O)O
not listed: [7] | [10]
inactive: all other assays above

Cc1ccncc1
not listed: [10]
inactive: all other assays above

CCCCC(=O)O
not listed: [10]
inactive: all other assays above

C[Si](C)(C)N[Si](C)(C)C
not listed: [7] | [10]
inactive: all other assays above

CC/C=C(\C(=O)N[C@@H]1C(=O)N2C(C(=O)OCOC(=O)C(C)(C)C)=C(COC(N)=O)CS[C@H]12)c1csc(N)n1
not listed: [5] | [10]
inactive: all other assays above

Nc1cccc(C(F)(F)F)c1
not listed: [5] | [10]
inactive: all other assays above

O=C(Cl)c1ccc(C(=O)Cl)cc1
not listed: [7] | [10]
inactive: all other assays above

CC1(C)C(=O)N(Cl)C(=O)N1Cl
not listed: [7] | [10]
inactive: all other assays above

Cc1ccccc1Cl
not listed: [7] | [10]
inactive: all other assays above

Cc1cc(CC(=O)O)n(C)c1C(=O)c1ccc(Cl)cc1
not listed: [10]
inactive: all other assays above

O=C1CCCCCCCCCCC1
not listed: [5] | [7] | [10]
inactive: all other assays above

CC(=O)C(C)C
not listed: [10]
inactive: all other assays above

O=C(c1ccccc1)c1ccc(O)c(O)c1O
not listed: [5] | [7] | [10]
inactive: all other assays above

C=CC(=O)NCOCCCC
not listed: [5] | [7] | [10]
inactive: all other assays above

COc1cc(NC(=O)CC(C)=O)c(OC)cc1Cl
active: [2] 24.4 µM and 686 nM
not listed: [5] | [10]
inactive: all other assays above

Cc1ccc([N+](=O)[O-])cc1N
active: [2] 61 µM
not listed: [10]
inactive: all other assays above

CCc1cccc(O)c1
not listed: [10]
inactive: all other assays above

CC(=O)OCCC(C)C
not listed: [10]
inactive: all other assays above

CC(C)=CCC/C(C)=C/C=O
not listed: [10]
inactive: all other assays above

CC(C)(CO)CO
not listed: [4] | [10]
inactive: all other assays above

NC1CCCCC1N (stereo unspecified)
not listed: [4] | [7] | [10]
inactive: all other assays above

COc1c2ccoc2cc2oc(=O)ccc12
not listed: [2] | [10]
inactive: all other assays above

CC/C(C)=N/O
inactive: [3] | [9] | [5] | [6] | [7] | [8]

O=C(O)Cc1c[nH]c2ccccc12
inactive: [3] | [9] | [5] | [6] | [7] | [8]

CC(=O)OCc1ccc2c(c1)OCO2
not listed: [4] | [10]
inactive: all other assays above

CC(=O)OC[C@H]1O[C@@](COC(C)=O)(O[C@H]2O[C@H](COC(C)=O)[C@@H](OC(C)=O)[C@H](OC(C)=O)[C@H]2OC(C)=O)[C@@H](OC(C)=O)[C@@H]1OC(C)=O
not listed: [4] | [10]
inactive: all other assays above

CS(=O)(=O)c1ccc(Cl)cc1
not listed: [4] | [10]
inactive: all other assays above

CC1(C)[C@@H](O[C@H]2O[C@H](C(=O)O)[C@@H](O)[C@H](O)[C@H]2O[C@@H]2O[C@H](C(=O)O)[C@@H](O)[C@H](O)[C@H]2O)CC[C@]2(C)[C@H]3C(=O)C=C4[C@@H]5C[C@@](C)(C(=O)O)CC[C@]5(C)CC[C@@]4(C)[C@]3(C)CC[C@@H]12
not listed: [4] | [8] | [10]
inactive: all other assays above

CCc1cccc(CC)c1N
not listed: [4] | [10]
inactive: all other assays above

Clc1cccc(Cl)c1NC1=NCCN1
not listed: [4] | [10]
inactive: all other assays above

C=C(C)CC(C)(C)C
inactive: [3] | [9] | [5] | [6] | [7] | [8]

CCCCCCCCC(=O)O
not listed: [4] | [7] | [10]
inactive: all other assays above

CCN(CC)CCNC(=O)c1ccc(N)cc1
not listed: [4] | [10]
inactive: all other assays above

COC(=O)/C=C\C(=O)OC
inactive: [3] | [9] | [6] | [7] | [8]

Oc1ccc(Cc2ccccc2O)cc1
active: [5] 30.6 µM
not listed: [9] | [10]
inactive: all other assays above

C=CC(C)(C)C
not listed: [9] | [10]
inactive: all other assays above

NCCNCCNCCN
inactive: [3] | [9] | [5] | [6] | [7]

O=C(NCC1CCCCN1)c1cc(OCC(F)(F)F)ccc1OCC(F)(F)F (stereo unspecified)
inactive: [3] | [9] | [5] | [6] | [7]

CO[Si](CCCNCCN)(OC)OC
not listed: [2] | [10]
inactive: all other assays above

COc1ccccc1[N+](=O)[O-]
not listed: [4] | [10]
inactive: all other assays above

CN1Cc2c(N)cccc2C(c2ccccc2)C1 (stereo unspecified)
inactive: [2] | [3] | [9] | [5] | [6] | [8]

CC(=O)c1nccs1
not listed: [2]
inactive: all other assays above

CCCCCCC(=O)O
not listed: [4] | [10]
inactive: all other assays above

NC(=O)NC(N)=O
not listed: [9] | [10]
inactive: all other assays above

CCn1cc(C(=O)O)c(=O)c2cc3c(cc21)OCO3
not listed: [4] | [10]
inactive: all other assays above

Brc1ccc(Oc2ccc(Br)cc2)cc1
inactive: [3] | [9] | [5] | [6] | [8]

N[C@@H](Cc1cc(I)c(Oc2ccc(O)c(I)c2)c(I)c1)C(=O)O
inactive and 12.7 µM (active): [5]
not listed: [2] | [10]
inactive: all other assays above

CCOC(=O)CC(=O)OCC
inactive: [3] | [9] | [5] | [6] | [8]

OCCOCCOCCOCCOCCO
not listed: [2] | [4] | [10]
inactive: all other assays above

CC[N+](CC)(CC(=O)Nc1c(C)cccc1C)Cc1ccccc1
not listed: [2] | [8] | [10]
inactive: all other assays above

CC(C)(C)NC[C@H](O)COc1nsnc1N1CCOCC1
not listed: [4] | [7] | [10]
inactive: all other assays above

O=[N+]([O-])c1ccccc1C(F)(F)F
not listed: [2]
inactive: all other assays above

CC(=O)CC(=O)N(C)C
not listed: [2] | [4] | [10]
inactive: all other assays above

COc1ccc2cc3[n+](cc2c1OC)CCc1cc2c(cc1-3)OCO2
inactive and 48.9 µM (active): [1]
inactive: [3] | [4] | [9] | [6] | [8]
active: [5] 2.45 µM and 5.96 µM

Nc1nc(N)c2nc(-c3ccccc3)c(N)nc2n1
active: [4] 23.9 µM | [5] 31 µM and 30.6 µM and 23.7 µM | [6] 27.6 µM and 17.2 µM | [8] 37.1 µM and 29.7 µM and 26.6 µM
inactive: [3] | [9]

O=c1n(CCCN2CCN(c3cccc(Cl)c3)CC2)nc2ccccn12
not listed: [4] | [5] | [10]
inactive: all other assays above

CCOC(=O)c1ccc(O)cc1
not listed: [4] | [10]
inactive: all other assays above
